We go through 20 molecules from ChEMBL document CHEMBL4296182, “CO-ADD screening of NIH NCI Diversity Set V”.

The subject of experiment [1] is Staphylococcus aureus. In words: Antibacterial activity against Staphylococcus aureus MRSA ATCC 43300 (CO-ADD:GP_020); MIC in CAMBH media using NBS plates, by Resazurin F(560/590). Type of experiment: functional. The settings on record: Concentration 20 uM, ASSAY_TEST Inhibition of Bacterial Growth, detection method Resazurin, Fluorescence (ex560/em590), MEDIA CAMHB, plate type 384well, CORNING #3640, time 18 hr. A general note: Resazurin is reduced to fluorescent resorufin, in cell work by metabolically active cells.

Experiment [2] has as its system Acinetobacter baumannii. In words: Antibacterial activity against Acinetobacter baumannii ATCC 19606 (CO-ADD:GN_034); MIC in CAMBH media using NBS plates, by Resazurin F(560/590). It is filed as functional. The settings on record: Concentration 20 uM, ASSAY_TEST Inhibition of Bacterial Growth, detection method Resazurin, Fluorescence (ex560/em590), MEDIA CAMHB, plate type 384well, CORNING #3640, time 18 hr.

For experiment [3], the system named is Escherichia coli. In words: Antibacterial activity against Escherichia coli ATCC 25922 (CO-ADD:GN_001); MIC in CAMBH media using NBS plates, by Resazurin F(560/590). The settings on record: Concentration 20 uM, ASSAY_TEST Inhibition of Bacterial Growth, detection method Resazurin, Fluorescence (ex560/em590), MEDIA CAMHB, plate type 384well, CORNING #3640, time 18 hr. It is filed as functional.

For experiment [4], the system named is Klebsiella pneumoniae. The settings on record: Concentration 20 uM; ASSAY_TEST Inhibition of Bacterial Growth; detection method Absorption (OD600); MEDIA CAMHB; plate type 384well; NBS; CORNING #3640; time 18 hr.
The test system of experiment [5] is Candida albicans. The settings on record: 20 µM.
Experiment [6] relates to Cryptococcus neoformans. The settings on record: Concentration 20 uM; ASSAY_TEST Inhibition of Fungal Growth; detection method Resazurin; Absorption (OD600-OD570); plate type 384well; NBS; CORNING #3640.

For part of these data: Entries with a potency or affinity are not part of this list.

In the case of `C=CCOc1c(CCC)cc(CCC)cc1C(N)=O`, the Inhibition in experiment [1] is 13.21%; in experiment [2] it was 14.83%; in experiment [3], 1.32%; in experiment [4], 19.26%; in experiment [5] it was 5.23%; in experiment [6], -4.27%.

In the case of `O=C(Nc1ccc(C(=O)O)c(O)c1)c1ccccc1` [BENZOYLPAS], the Inhibition in experiment [1] is -3.42%; in experiment [2] it was -17.37%; in experiment [3], 4.17%; in experiment [4], 3.36%; in experiment [5], 6.26%; in experiment [6], -5.98%.

For `Cc1cccn2c(S)nnc12`, the Inhibition was 10.19% in experiment [1]; -5.53% in experiment [2]; 13.03% in experiment [3]; 17.76% in experiment [4]; 5.89% in experiment [5]; -6.48% in experiment [6].

`Nc1ncncc1-c1ccc2ccccc2c1`: the Inhibition in experiment [1] is 8.62%; in experiment [2] it was 6.7%; in experiment [3] it was 0.44%; in experiment [4] it was 17.13%; in experiment [5], 5.79%; in experiment [6], -7.84%.

As for `CN(C)/C=N/c1ccc(Cl)c(Cl)c1`, the Inhibition is 2.81% in experiment [1]; 14.75% in experiment [2]; -10.37% in experiment [3]; 19.84% in experiment [4]; 8.37% in experiment [5]; -5.94% in experiment [6].

`CCOCCc1c(O)nc(SC)nc1O`: the Inhibition in experiment [1] is -2.52%; in experiment [2] it was -10.74%; in experiment [3], 0.79%; in experiment [4] it was 7.34%; in experiment [5] it was 2.01%; in experiment [6], -12.26%.

`O=C(/C=C/c1cccnc1)/C=C/c1cccnc1`: the Inhibition in experiment [1] is 16.75%; in experiment [2] it was 4.07%; in experiment [3], 0.92%; in experiment [4], 20.07%; in experiment [5] it was 31.4%; in experiment [6], -2.05%.

Regarding `OCc1cc(O)c(CO)nn1`, the Inhibition in experiment [1] is -17.8%; in experiment [2], -1.67%; in experiment [3] it was -7.33%; in experiment [4] it was 4.1%; in experiment [5], -0.36%; in experiment [6], 1.1%.

For `CC(=O)OCc1cc(-c2nc3ccccc3nc2O)nn1-c1ccc(Cl)cc1`, the Inhibition was 8.25% in experiment [1]; 12.91% in experiment [2]; -18.97% in experiment [3]; 4.82% in experiment [4]; 4.91% in experiment [5]; 44.96% in experiment [6].

As for `Sc1nc2ccccc2n2cccc12`, the Inhibition in experiment [1] is 2.5%; in experiment [2], -10.79%; in experiment [3] it was 2.01%; in experiment [4], 3.32%; in experiment [5] it was 17.9%; in experiment [6], -1.74%.

Consider `CC(=O)OCCn1c([N+](=O)[O-])cnc1/C=[N+](\[O-])C1CCCCC1`, for which the Inhibition in experiment [1] is 22.69%; in experiment [2], 11.41%; in experiment [3] it was 8.05%; in experiment [4], 25.14%; in experiment [5], 4.46%; in experiment [6], -10.83%.

As to `CCCCC(=O)N(CCC)CCC`, the Inhibition in experiment [1] was 2.53%; in experiment [2], -12.7%; in experiment [3] it was 10.06%; in experiment [4], 7.98%; in experiment [5], -2.94%; in experiment [6] it was -14.22%.

As for `Oc1nc(S)ncc1Oc1ccc(Cl)cc1Cl`, the Inhibition in experiment [1] is 8.02%; in experiment [2] it was 11.12%; in experiment [3] it was 2.19%; in experiment [4] it was 10.84%; in experiment [5], 6.27%; in experiment [6], -6.95%.

With `Cn1cnc([N+](=O)[O-])c1Sc1n[nH]c(N)n1`, the Inhibition in experiment [1] is 6.38%; in experiment [2], 14.39%; in experiment [3], -1%; in experiment [4], 1.75%; in experiment [5], -0.83%; in experiment [6], -4.45%.

For the molecule `NC(=O)CCC(C(=O)O)N1C(=O)C2C3CCC(C3)C2C1=O` (stereo not given), the Inhibition in experiment [1] was -3.52%; in experiment [2], -4.02%; in experiment [3] it was -8.27%; in experiment [4], 4.97%; in experiment [5] it was 2.39%; in experiment [6] it was -5.24%.

As for `C#C[C@]1(O)CC[C@H]2[C@@H]3CCC4=Cc5oncc5C[C@]4(C)[C@H]3CC[C@@]21C` [DANAZOL], the Inhibition is -10.91% in experiment [1]; 2.93% in experiment [2]; 12.68% in experiment [3]; 6.03% in experiment [4]; 0.72% in experiment [5]; -10.04% in experiment [6].

On to `O=C1C2CC3N1CCC31c3ccccc3-n3c1c2ccc3=O` (stereo not given), for which the Inhibition in experiment [1] was 27.56%; in experiment [2], -3.15%; in experiment [3], 6.22%; in experiment [4], 13.77%; in experiment [5] it was 5.53%; in experiment [6], -4.11%.

As for `CCCNC(=O)c1ccc(Cl)cc1Cl`, the Inhibition in experiment [1] is 12.41%; in experiment [2], -15.87%; in experiment [3], 4.4%; in experiment [4], 8.05%; in experiment [5], 0.63%; in experiment [6], -4.71%.

Consider `Cn1nc(SCc2ccccc2)c(=O)n(C(c2ccccc2)c2ccccc2)c1=O`, for which the Inhibition was 19.74% in experiment [1]; -15.03% in experiment [2]; 11.55% in experiment [3]; 5.74% in experiment [4]; 11% in experiment [5]; -0.62% in experiment [6].

Regarding `O=c1c2ccccc2ncn1-c1ccc(Cl)cc1`, the Inhibition is 11.71% in experiment [1]; -18.47% in experiment [2]; 12.96% in experiment [3]; 4.73% in experiment [4]; 3.91% in experiment [5]; -12.39% in experiment [6].

A word on the Inhibition: it is the relative decrease from the control value, in per cent.
